“And” between values parts separate entries of the source, which are not always exact repeats. Equal values may be shown once. About 13,000 (3.2%) of roughly 400,000 compounds were called active. Inconclusive results (about 18%) are left out. The list comes from a sample in which actives are over-represented; it also holds similar structures and randomly drawn compounds. A number with no mark means an inactive call. The call rests on the fitted dose curve; in most records, active means well fitted cell-killing curve with a large enough effect; inconclusive means small, poorly fitted or top-dose-only effect, or effect the other way; inactive means flat fitted curve, though single readings scatter.
On the % scale 0 is the no-effect control and ±100 the full control effect; potency means the concentration at half of the fitted maximal effect.

The experiment in a line: qHTS assay for MDR1-selective chemotherapeutics: Primary screen using the drug-selected MDR subline cells KB-V1. Further: nearly all actives have a fitted effect of over 60% in size. As to conditions: KB-V1 MDR cells viability, CellTiter-Glo, 72 h; series mostly up to 46.1 µM; activity change, negative = cytotoxicity: at the top concentration. The essentials:
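Cells of the MDR subline KB-V1 are plated, dosed with compound at multiple concentrations, and incubated 72 h at 37 degrees C; CellTiter-Glo is then added and luminescence read after 10 min.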
Background: Quantitative high-throughput screening tests each substance at several concentrations.
On to `COC(=O)c1cc2occc2n1Cc1nc(-c2ccc(C)cc2)oc1C`, for which the “activity change, negative = cytotoxicity” value was -14.7%.
In the case of `CC(NS(=O)(=O)c1ccc(Br)cc1)C(=O)NCC1CCCO1` (stereo unspecified), the “activity change, negative = cytotoxicity” value is 22.2%.
Consider `COCCCNCCOCCOc1ccc(Cl)cc1Br`, for which the “activity change, negative = cytotoxicity” value is -3.06%.
As for `O=C(c1ccc(S(=O)(=O)NCc2ccco2)cc1)N1CCN(c2ccccc2)CC1`, the “activity change, negative = cytotoxicity” value is -12.4%.
`COc1cc(C2c3cc4c(cc3C(O)C3COC(=O)C23)OCO4)cc(OC)c1OC` (stereo unspecified): the Potency is 4.11 µM (active) and 231 nM (active).
Regarding `Cc1cccc(C=CC(=O)c2ccc(Cl)cc2)c1`, the “activity change, negative = cytotoxicity” value is -4.15%.
As for `CN(C)C(=O)c1cccc(-c2cnc3c(NC=O)cc(-c4ccc(C(=O)N5CCOCC5)cc4)cn23)c1`, the “activity change, negative = cytotoxicity” value was 1.7%.
For the compound `O=C(Nc1ncc2c(n1)-c1ccccc1OC2)c1ccc(Cl)cc1`, the “activity change, negative = cytotoxicity” value is -0.505%.
Regarding `O=C(CSc1ncn[nH]1)Nc1nc2c(F)c(F)c(F)cc2s1`, the “activity change, negative = cytotoxicity” value is 13.1%.
As to `CCOc1cc(-c2nnc(SCC(=O)NC3CCCCC3)nc2-c2ccc(OC)c(OCC)c2)ccc1OC`, the “activity change, negative = cytotoxicity” value is 2.67%.
With `CC(C)c1ccc(NC(=O)c2cc(S(=O)(=O)N3CCc4ccccc4C3)ccc2F)cc1`, the “activity change, negative = cytotoxicity” value was -14.2%.
For the compound `COC(=O)c1sc2ncccc2c1-n1c(C)ccc1C`, the “activity change, negative = cytotoxicity” value is 6.85%.
Regarding `CN1OC[C@@H]2CN(C(=O)c3cccc4ccccc34)[C@H](c3ccc(N4CCCCC4)cc3)C[C@@H]21`, the “activity change, negative = cytotoxicity” value was 22.9%.
On to `COc1cccc(NC(=O)CSc2nnc(-c3cccnc3)o2)c1`, for which the “activity change, negative = cytotoxicity” value was -1.74%.
For `O=C(Nc1cccc(Cc2ccccc2)c1)Nc1ccc2nc([C@@H]3O[C@H](CO)[C@@H](O)[C@H](O)[C@H]3O)[nH]c2c1`, the “activity change, negative = cytotoxicity” value was -6.5%.
Regarding `COc1ccc(NC(=O)C2Cc3c(-c4cccc(NC(C)=O)c4)ccnc3O2)cc1OC` (stereo unspecified), the “activity change, negative = cytotoxicity” value is -18.5%.
Consider `Brc1ccc2nc(-c3ccccc3)c(Cc3ccccc3)n2c1`, for which the “activity change, negative = cytotoxicity” value was 9.06%.
Take `O=S(=O)(N1CCOCC1)N1CCN(c2ccccc2F)CC1`: the “activity change, negative = cytotoxicity” value was -16.5%.
Regarding `Cc1ccc(CNC(=O)CSc2c3c(nc4cc(Cl)ccc24)CCCC3)cc1`, the “activity change, negative = cytotoxicity” value was 6.96%.
Take `COc1ccc(Sc2ccc(NC(=O)c3cccc(Cl)c3)cc2C#N)cc1`: the “activity change, negative = cytotoxicity” value was 2.24%.
Consider `Cc1ccnc(N2CCC(C(=O)NC3CCCCCC3)CC2)n1`, for which the Potency was 16.4 µM (active).
`CN(C)c1cccc(NC(=O)c2ccc(-c3ccc(F)c(F)c3)c3ccoc23)c1`: the “activity change, negative = cytotoxicity” value is -1.95%.
On to `COc1ccc(C(=O)Nc2ccc(N3CCC(C)CC3)cc2)cc1Br`, for which the “activity change, negative = cytotoxicity” value is 7.59%.
Still for that read-out and setting: for `Cc1ccc(Cc2nc3ccccc3nc2SCC(=O)Nc2cccc(C(F)(F)F)c2)cc1` the value was 0%; for `O=C(c1cn2ccccc2n1)N1CCc2c([nH]c3ccccc23)C1c1ccccn1` (stereo unspecified), -24.4%.
Regarding `CCOC(=O)c1ccc(NC(=O)Cn2cnc3cc(C)c(C)cc32)cc1`, the “activity change, negative = cytotoxicity” value is 10.5%.
Turning to `CCN(CC)c1ccc(NC(=O)CN2CCN(CC(=O)Nc3ccc(Cl)cc3)CC2)cc1`, the “activity change, negative = cytotoxicity” value is -7.77%.
For the compound `CN(c1ccccc1)S(=O)(=O)c1ccc(Cl)c(C(=O)OCC(=O)NCc2ccco2)c1`, the “activity change, negative = cytotoxicity” value was 2.26%.
On to `CCc1nc2c(OCCOc3ccccc3)cccn2c1N(C)C(=O)c1cccs1`, for which the “activity change, negative = cytotoxicity” value was 1.04%.
`CCOC(=O)C1CCN(C(=O)c2oc3ccc(S(=O)(=O)N4CCCCCC4)cc3c2C)CC1`: the “activity change, negative = cytotoxicity” value is -20%.
On to `Cc1ccc(C(C(=O)NC2CCCCC2)N(C(=O)c2csnn2)C2CC2)o1` (stereo unspecified), for which the “activity change, negative = cytotoxicity” value was -1.13%.
On to `CC(C)n1ncc2c(C(=O)NCc3ccccc3CN(C)C)cc(C3CC3)nc21`, for which the “activity change, negative = cytotoxicity” value was 28.4%.
As for `CCn1c(=N)n(CC(=O)c2cccc(OC)c2)c2ccccc21`, the Potency is 8.2 µM (active).
In the case of `COC(=O)C[C@@H]1C=C[C@@H](NS(=O)(=O)c2cccc(OC)c2)[C@@H](CO)O1`, the “activity change, negative = cytotoxicity” value was -3.47%.
For `Cc1ccc(NC(=O)[C@H](Cc2ccccc2)NC(=O)CC[C@H]2O[C@@H](n3ccc(=O)[nH]c3=O)[C@H](O)[C@@H]2O)cc1C`, the “activity change, negative = cytotoxicity” value was -15.9%.
In the case of `Cc1cccc(COc2ccccc2/C=N/Nc2ccc([N+](=O)[O-])cc2)c1`, the Potency was 16.4 µM (active).
Regarding `O=S(=O)(NCc1ccc(Cl)cc1Cl)c1cccs1`, the “activity change, negative = cytotoxicity” value was -2.09%.
In the case of `COc1ccc(C(C)(NC(C)=O)c2nc(-c3ccc(S(C)(=O)=O)cc3)cs2)cc1` (stereo unspecified), the “activity change, negative = cytotoxicity” value was 1.16%.
For `Cc1ccc(C=O)c([B-](F)(F)F)c1`, the “activity change, negative = cytotoxicity” value was -1.5%.
Same read-out and setting: with `COc1ccc([C@H]2N[C@]3(CCCN(CC4CCCCC4)C3=O)[C@H]3C(=O)N(C)C(=O)[C@@H]23)cc1` the figure was -23%; with `Clc1cccc[n+]1CCCC[n+]1ccccc1Cl`, -0.735%.
Take `CC(C)(C)C(=O)Nc1cccc(-c2ccc[nH]2)n1`: the Potency is 16.4 µM (active).
On to `O=C1CC(c2ccc(F)cc2F)c2cc3c(cc2N1)OCO3` (stereo unspecified), for which the “activity change, negative = cytotoxicity” value is 0%.
Take `CC(C)N1C(=O)c2ccccc2NC(=O)C1C(=O)NCc1cccs1` (stereo unspecified): the “activity change, negative = cytotoxicity” value was 7.86%.
In the case of `COc1ccccc1-n1c(-c2cc(-c3ccco3)[nH]n2)n[nH]c1=S`, the “activity change, negative = cytotoxicity” value is 2.88%.
On to `Cn1c(=O)c2cc(NC(=O)NCCc3cccs3)ccc2n1Cc1cccc(C(F)(F)F)c1`, for which the “activity change, negative = cytotoxicity” value was 2.61%.
In the case of `CCOc1ccc(CNC(=O)c2ccc3nc(CC)c(CC)nc3c2)cc1OC`, the “activity change, negative = cytotoxicity” value was 7.1%.
Regarding `O=C(c1ccccc1)N1CCN(c2cc(-c3ccccc3)nc3cc(-c4cccc(Cl)c4)nn23)CC1`, the “activity change, negative = cytotoxicity” value was -14.3%.
`C=CCNc1scc(-c2ccccc2)[n+]1CC=C`: the “activity change, negative = cytotoxicity” value was 8.94%.
For `COc1ccc(N2C(=O)C(CC(=O)Nc3ccc(F)cc3)N(CCc3cccs3)C2=O)cc1` (stereo unspecified), the Potency is 18.4 µM (active).
Consider `Cc1ccccc1CN1C(=O)CSCC1(C)C(=O)Nc1c(C)cccc1C` (stereo unspecified), for which the “activity change, negative = cytotoxicity” value is -18%.
Take `COc1cccc(-c2cnc3c(NC(C)=O)cc(-c4cc(F)ccc4OC)cn23)c1`: the Potency is 7.31 µM (active).
With `COc1ccc(-c2nc(CN3CCC(C(=O)NCCN(CC(C)C)CC(C)C)CC3)c(C)o2)cc1OC`, the “activity change, negative = cytotoxicity” value is -0.507%.
As for `CC1=NCCN1S(=O)(=O)c1cccc([N+](=O)[O-])c1`, the “activity change, negative = cytotoxicity” value is 20.1%.
Regarding `c1ccc(CNCc2ccc(CNCc3ccccc3)cc2)cc1`, the “activity change, negative = cytotoxicity” value was -14.3%.
Regarding `CC(C)Cn1c(N)c(C(=O)NCc2cccs2)c2nc3ccccc3nc21`, the Potency is 10.3 µM (active).
`COc1cc(OC)cc(C(=O)N[C@H](C(=O)OCC(=O)NC(C)c2ccccc2)C(C)C)c1` (stereo partly specified): the Potency is 23.1 µM (active).
As to `CCc1ccc(NC(=O)CN2CCSc3ccc(S(=O)(=O)N4CCCC4)cc32)cc1`, the Potency was 7.31 µM (active).
In the case of `COc1cccc(C(O)c2ncc(-c3ccc4ccccc4c3)[nH]2)c1` (stereo unspecified), the “activity change, negative = cytotoxicity” value is -14.9%.
Consider `CCN(CC)S(=O)(=O)c1ccc(N(C)Cc2cccc(OC)c2OC)nc1`, for which the Potency is 6.51 µM (active).
`O=C1NC[C@H](Cc2ccc(O)cc2)N(C[C@@H]2CCCN2C[C@H](Cc2ccccc2)N2C[C@H](Cc3ccccc3)N(CC3CCCCC3)C(=O)C2=O)C1=O`: the “activity change, negative = cytotoxicity” value is -5.11%.
Consider `COc1ccc(S(=O)(=O)NCCCCOc2ccc(Cl)cc2)cc1`, for which the “activity change, negative = cytotoxicity” value is 2.27%.
For `CC(=O)N1C[C@@H](CO)[C@@H](N(C)C(=O)c2ccco2)C[C@H]1c1ccccc1`, the “activity change, negative = cytotoxicity” value is 12.2%.
With `C/C(=N\Nc1ncc(Cl)cc1Cl)c1ccc(S(=O)(=O)NCc2ccco2)cc1`, the Potency is 2.06 µM (active).
For the compound `Cc1cc([N+](=O)[O-])ccc1NCc1cccc([N+](=O)[O-])c1`, the “activity change, negative = cytotoxicity” value was -4.27%.
As to `COC(=O)c1ccccc1S(=O)(=O)Nc1ccc(OC)cc1`, the “activity change, negative = cytotoxicity” value was 0%.

Source of the values: PubChem BioAssay AID1347076 (National Center for Advancing Translational Sciences (NCATS), 2019).
